# CASP6 VEID inh – human caspase-6 inhibitors, primary screen, biochemical, VEID-R110 fluorescence, single point, set 2. P55212. purified caspase-6, Z-VEID-R110 cleavage fluorescence. inhibition, % at 12.5 µM. hit rate 0.53% among 350,000. AID 686996, 2013;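 active = mean inhibition across replicates at least about 35%, with every replicate also reaching that limit, limit read from the data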;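 note: 0% = median of neutral control wells and 100% = no fluorescence left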
# Glyco luc inh – increase of ERlucT glycosylation luciferase signal, primary screen, N-linked glycosylation inhibitor project, D54 ERlucT cells, luminescence, set 2 | D54 ERlucT glycosylation luciferase reporter, 24 h; percent of 100 nM tunicamycin response | reporter increase, % at 12.5 µM | hit rate 0.23% among 360,000;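 active = mean luciferase reporter signal, scaled so untreated is 0 and the glycosylation-blocking control 100, at or above a set limit in every replicate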;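 note: luciferase carries N-glycosylation sites so blocking glycosylation raises the light; 0% = median of neutral control wells and 100% = median of 100 nM tunicamycin wells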
# RAD52 anneal inh – RAD52 DNA annealing inhibitors, primary screen, biochemical, FRET, single point, set 2; DNA repair protein RAD52 homolog (Homo sapiens), P43351; recombinant RAD52 DNA annealing, FRET fluorescence; inhibition, % at 18.7 µM; hit rate 0.46% among 360,000;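 active = every replicate showing at least 50% inhibition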
# Target sequence (P43351 whole entry, looked up): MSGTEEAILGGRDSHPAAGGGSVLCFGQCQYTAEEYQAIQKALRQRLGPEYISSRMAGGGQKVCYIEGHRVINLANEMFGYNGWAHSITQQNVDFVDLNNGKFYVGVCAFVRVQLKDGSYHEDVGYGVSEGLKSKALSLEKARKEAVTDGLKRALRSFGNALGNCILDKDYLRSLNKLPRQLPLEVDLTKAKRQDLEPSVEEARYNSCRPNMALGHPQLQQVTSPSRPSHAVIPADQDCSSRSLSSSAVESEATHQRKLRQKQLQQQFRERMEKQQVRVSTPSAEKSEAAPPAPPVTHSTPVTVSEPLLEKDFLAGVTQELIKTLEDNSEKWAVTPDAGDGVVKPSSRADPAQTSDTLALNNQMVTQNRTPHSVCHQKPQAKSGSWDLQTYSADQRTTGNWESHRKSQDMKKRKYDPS
# RAD54 branch – inhibitors of human RAD54 branch migration, primary screen, biochemical, fluorescence, single point; hit rate 0.14% among 360,000; RAD54 Holliday junction branch migration, FAM/BHQ fluorescence; DNA repair and recombination protein RAD54-like (Homo sapiens), Q92698; inhibition, % at 10.4 µM;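 active = mean normalized replicate activity at least 40 and at least half of replicates scoring 40 or more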;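 note: 0% = median of neutral control wells and 100% = median of positive control wells; inhibitors cause a drop in the FAM fluorescence signal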
# NSD2 HMT inh – NSD2 histone methyltransferase inhibitors, primary screen, biochemical, AlphaScreen, single concentration, set 2; Histone-lysine N-methyltransferase NSD2 (Homo sapiens), O96028; NSD2 peptide methylation, 120 min; inhibition, % at 12.5 µM; hit rate 0.54% among 310,000; AID 743445, 2014; in the data active = inhibition above about 50%
# Active calls of the source: *; nt = no result given. Most compounds without a hit are left out; they make up all but 1.2% or so of the library.
SMILES,CASP6 VEID inh,Glyco luc inh,RAD52 anneal inh,RAD54 branch,NSD2 HMT inh
O=C(C[C@H]1C=C[C@H](NC(=O)Nc2ccc3c(c2)OCO3)[C@@H](CO)O1)NCc1ccc2c(c1)OCO2,1.3,nt,-6.5,7.8,nt
COc1ccc(-c2cc3ccccc3oc2=O)cc1NC(=O)c1ccc(Br)o1,nt,-4.5,nt,8.3,-1.0
CCOc1ccc(S(=O)(=O)NCC2(N3CCCCC3)CCCCC2)cc1,-1.1,-4.1,-10.5,-8.6,1.3
Cc1cc(=O)oc(C)c1C(=O)OCC(=O)c1ccc2ccccc2c1,nt,-1.4,nt,-8.4,-1.1
CCCNC(=O)N1[C@@H](CO)[C@H](c2ccccc2)[C@@H]1CNC(C)=O,1.4,nt,-5.1,-1.0,nt
O=C(C[C@H]1C=C[C@@H](NS(=O)(=O)c2ccccc2)[C@@H](CO)O1)N1CCN(c2ccccc2)CC1,0.7,nt,0.1,nt,nt
COc1ccc(C(=O)O/N=C/c2c(C(F)(F)F)nn(C)c2SCc2ccccc2Cl)cc1,nt,52.6*,nt,-1.7,-1.7
CCCCN(C)C(=O)c1cc2cc3ccc(OC)cc3nc2o1,0.2,3.2,-26.8,-3.3,-1.5
Oc1ccc(/C=N/Nc2cc(N3CCCC3)nc(N3CCCC3)n2)cc1O,16.8,1.2,-5.3,nt,109.9*
Cc1ccc(F)cc1S(=O)(=O)N[C@@H]1CCN(Cc2ccc3[nH]ccc3c2)C1,1.1,nt,16.8,-0.3,nt
C[C@H](CO)N1C[C@H](C)[C@H](CN(C)S(=O)(=O)c2ccc(F)cc2)Oc2c(NC(=O)c3cnccn3)cccc2C1=O,-2.3,nt,10.5,nt,nt
O=C(C[C@H]1CC[C@@H]2[C@H](COC[C@H](O)CN2S(=O)(=O)c2ccc(F)cc2)O1)NCC1CCCCC1,-10.5,nt,59.2*,3.6,nt
CC1CCc2[nH]c3ccc(C(=O)O)cc3c2C1 (stereo not given),48.4*,-0.3,-8.8,1.7,0.4
Cc1ccc(-c2ccccc2[C@H]2[C@@H](CO)N(S(C)(=O)=O)[C@H]2C#N)cc1,1.0,nt,101.3*,nt,nt
CCOC(=O)c1cc(-c2ccc(N3CCOCC3)cc2)nn1-c1ccccc1,0.6,-5.7,-6.8,nt,2.0
CCn1c2ccccc2c2cc(NC(=O)COC(=O)c3cc(S(N)(=O)=O)c(Cl)cc3Cl)ccc21,-1.3,40.5*,-5.0,nt,-1.0
Cc1cc(NC(=O)CSc2nc3sc(C)c(C)c3c(=O)n2C2CCCC2)no1,-1.2,27.4*,-3.5,6.1,-0.6
OCCN1CCN(CC(O)COc2ccc(Cl)cc2)CC1 (stereo not given),nt,0.8,nt,-10.4,-5.7
COc1ccc(C(=O)/C=C/c2cccc(OCc3ccccc3)c2)cc1CSCC(=O)O,43.5*,5.5,-14.4,19.0,42.8
C/C=C/C=C/C(=O)Nc1nccs1,7.4,0.7,-25.7,-7.8,10.0
O=C(COC(=O)c1ccc([N+](=O)[O-])o1)Nc1ccc(Br)cc1F,38.3*,0.4,-7.3,0.1,2.9
CN(C)C(=O)c1ccc(-c2ccccc2[C@@H]2[C@@H](CO)N(C(=O)C3CCCC3)[C@H]2C#N)cc1,2.5,nt,58.0*,nt,nt
Cc1ccccc1Nc1cc2ccccc2c(=O)[nH]1,nt,3.3,nt,nt,nt
CCc1cc[n+](C2=C([O-])c3ccccc3C(=O)/C2=N\S(=O)(=O)c2cccs2)cc1,3.9,-15.1,-8.7,nt,82.5*
COc1ccc(-c2cc3ccccc3oc2=O)cc1NC(=S)NC(=O)c1ccc2c(c1)OCCO2,nt,70.2*,nt,16.1,-0.6
CCCCN(C(=O)c1cccc(S(=O)(=O)N2CCCC2)c1)c1c(N)n(CCC)c(=O)[nH]c1=O,1.5,0.6,-15.0,0.9,0.1
COc1ccc2c(c1)c(=O)oc1c(C)c(OC(C)C(=O)N[C@@H](Cc3c[nH]c4ccc(O)cc34)C(=O)O)ccc12 (stereo not given in full),38.9*,0.7,27.8,6.9,nt
COCC(=O)Nc1ccc2c(c1)[C@H]1C[C@@H](CC(=O)NCc3ccccn3)O[C@@H](CO)[C@H]1O2,1.1,nt,3.3,-0.2,nt
O=C1C(=Cc2cn(-c3ccccc3)nc2-c2ccc(OCc3ccccc3F)cc2)SC(=S)N1CCS(=O)(=O)O,74.9*,2.0,-164.8,-2.5,nt
